Source: PubChem BioAssay (National Center for Advancing Translational Sciences (NCATS))
An excerpt weighted towards active compounds, which were near 12% of everything screened.
Shiga toxin inh = A qHTS for Small Molecule Inhibitors of Shiga Toxin; 9.2% of 290,000 active; AID 2315, 2010; Vero cells, Shiga toxin protein synthesis inhibition reporter; inhibition, % at 38.7 µM; in the data active = inhibition mostly above about 28%, no sharp cut-off; inactive = mostly below about 43%
MARV entry inh = qHTS for inhibitors of binding or entry into cells for Marburg Virus | Marburg virus pseudotyped entry inhibition, cell reporter | Potency, µM (top dose mostly 37.8 µM), actives largely listed as inhibitors | 1.8% of 300,000 active | AID 540276, 2011; calls by dose curve; tested in HEK293 cells
Lassa entry inh = qHTS for Inhibitors of binding or entry into cells for Lassa Virus; Lassa virus pseudotype entry inhibition, cell reporter; Potency, µM (highest dose often 37.9 µM), hits mostly inhibitors; 1.2% of 300,000 active; AID 540256, 2011; calls by dose curve; tested in HEK293 cells; note: nearly all actives have a fitted effect of over 50% in size
Cycloheximide cs = Cycloheximide Counterscreen for Small Molecule Inhibitors of Shiga Toxin; cell reporter, cycloheximide protein synthesis inhibition counterscreen; max response, %; 12% of 300,000 active; AID 2314, 2010; in the data active = max response mostly above about 13%, no sharp cut-off; inactive = mostly below about 14%; note: read at 38.3 µM for the half of the compounds with a filed dose
Each line names hits and unclear results; the compound was inactive in the other large screens; ! = not confirmed by another sample.

COc1ccc(C(=O)Nc2ccc(N3CCN(C)CC3)cc2)cc1	Cycloheximide cs 48 (no result: Shiga toxin inh, MARV entry inh, Lassa entry inh)
c1ccc2[nH]c(CSc3ncnc4c3oc3ccccc34)nc2c1	Shiga toxin inh 61.9, MARV entry inh inconclusive, Cycloheximide cs 15.9
O=C(O)C(Cc1c[nH]c2ccccc12)N1Cc2ccccc2C1=O (configuration not stated)	Shiga toxin inh 41.6, MARV entry inh inconclusive, Lassa entry inh inconclusive, Cycloheximide cs 27.9
Cc1cc(C)c(O)c(-c2n[nH]c3c2C(c2cccc(O)c2)N(Cc2ccco2)C3=O)c1 (configuration not stated)	none (no result: MARV entry inh, Lassa entry inh)
CCOC(=O)C1CCCN(C(=O)c2cccc(S(=O)(=O)N(Cc3ccccc3)c3ccccc3OC)c2)C1 (configuration not stated)	none (no result: Shiga toxin inh, Cycloheximide cs)
Cc1cc(C(=O)N/N=C/C(Cl)=C/c2ccccc2)c(C)o1	Shiga toxin inh 42.7, Cycloheximide cs 26.9
COc1ccccc1-c1cc(C(=O)N/N=C/c2ccc(C)s2)c2ccccc2n1	MARV entry inh 8.91µM, Lassa entry inh 7.08µM
COc1cccc(C(=O)Nc2cnc(NC(=O)c3ccco3)cc2C)c1	Shiga toxin inh 47, Cycloheximide cs 16
Clc1cccc(/C=N/Nc2ncnc3ccccc23)c1	Shiga toxin inh 62, MARV entry inh inconclusive, Lassa entry inh inconclusive, Cycloheximide cs 35
C[C@]12CC[C@@H]3c4ccc(O)cc4CC[C@H]3[C@@H]1C[C@@H](O)[C@@H]2O	none
O=c1c2cnn(-c3ccccc3)c2nc(-c2cccs2)n1-c1ccc(Br)cc1	Lassa entry inh inconclusive
CCC1CCCCN1C(=O)CCc1nnc(Cc2c[nH]c3ccccc23)o1 (configuration not stated)	Shiga toxin inh 30.8 (no result: MARV entry inh, Lassa entry inh)
O=C(Cn1nnc(-c2cccs2)n1)NCCc1ccccc1	MARV entry inh inconclusive, Cycloheximide cs 20
Cc1ccc(CNC(=O)Nc2ccc(Cl)cc2)cc1	Cycloheximide cs 17 (no result: MARV entry inh, Lassa entry inh)
O=C(Nc1ccc(Br)c(Cl)c1)c1ccco1	Shiga toxin inh 76, Cycloheximide cs 41
C=CCn1c(SCC(=O)NCCc2ccccc2)nnc1C1CC1	none (no result: Shiga toxin inh, Cycloheximide cs)
CN(C)S(=O)(=O)c1ccc(C(=O)Nc2ccccn2)cc1	Cycloheximide cs 22
Cc1cc(SCc2ccc(Cl)cc2)nc(=O)[nH]1	Cycloheximide cs 16 (no result: MARV entry inh, Lassa entry inh)
CC1(C)C(c2ccco2)=[N+]([O-])C2(CCCCC2=O)N1O (configuration not stated)	none
Cc1ccc(C(=O)Nc2ccc3ncccc3c2)cc1	MARV entry inh inconclusive, Lassa entry inh inconclusive, Cycloheximide cs 13.8
CCCCc1nc2cc(C(=O)NCc3nccn3CC)ccc2o1	Shiga toxin inh 36.7, Cycloheximide cs 50.4 (no result: MARV entry inh, Lassa entry inh)
CC1(c2ccc(Cl)cc2Cl)NC(=O)N(CC(=O)Nc2ccc3[nH]c(=O)[nH]c3c2)C1=O (configuration not stated)	none (no result: Shiga toxin inh, Cycloheximide cs)
COc1ccc2nc(NC(=O)C3CC(=O)N(c4ccc5c(c4)OCCO5)C3)sc2c1 (configuration not stated)	none (no result: Shiga toxin inh, Cycloheximide cs)
COc1ccc(-c2cnn(-c3ccccc3)c2N)cc1OC	none
CC(=O)C1=C(C)N(Cc2ccccc2)C(=O)NC1c1ccco1 (configuration not stated)	Lassa entry inh inconclusive (no result: Shiga toxin inh, Cycloheximide cs)
O=C(NCCN1CCOCC1)C1(C(F)(F)F)C/C(=C/CCO)CCCO1 (configuration not stated)	none (no result: MARV entry inh, Lassa entry inh)
COc1ccc(N2CCN(C(=O)C(=O)c3c(C)n(C)c4ccccc34)CC2)cc1	none
CCCCCOc1ccc(CSc2n[nH]c(C)n2)cc1	Lassa entry inh inconclusive
Cc1cc(NC(=O)C(C)SCC(=O)OCc2ccc([N+](=O)[O-])cc2)no1 (configuration not stated)	none (no result: Shiga toxin inh, Cycloheximide cs)
O=[N+]([O-])c1ccc(N/N=C/c2ccc[nH]2)cc1	Shiga toxin inh 65.7, MARV entry inh inconclusive, Lassa entry inh inconclusive, Cycloheximide cs 84.4
O=C(c1nn(Cc2ccccc2)c(=O)c2ccccc12)N1CCN(C/C=C/c2ccccc2)CC1	MARV entry inh inconclusive, Lassa entry inh inconclusive
O=[N+]([O-])c1ccc(/C=N\N2CCN(c3ccc(Cl)cc3)CC2)cc1	none
Cc1ccccc1OC(=O)CSc1nnc(-c2ccc(F)cc2)o1	none (no result: Shiga toxin inh, Cycloheximide cs)
Cc1ccnc(NC(=O)c2ccc3c(c2)C(=O)N(CC2CCCO2)C3=O)c1 (configuration not stated)	Shiga toxin inh 62, Cycloheximide cs 24 (no result: MARV entry inh, Lassa entry inh)
CCCN(CCC)CCc1ccc(O)c(O)c1	MARV entry inh 1µM! (no result: Shiga toxin inh, Cycloheximide cs)
Cc1cccc(NC(=S)N2CCCCC2)c1	MARV entry inh inconclusive
CCOC(=O)NC1(Nc2ccc(Cl)cn2)Oc2ccccc2O1	Cycloheximide cs 8.1 (no result: MARV entry inh, Lassa entry inh)
CCOC(=O)c1sc(NC(=O)C(CC)OC(=O)c2ccco2)nc1C (configuration not stated)	Cycloheximide cs 16
COc1cccc(NC(=O)C2C3C=CC(C3)C2C(=O)O)c1 (configuration not stated)	none
Nn1c(SCc2nc3ccccc3[nH]2)nnc1-c1ccccc1	none
COc1cc(C(=O)/C=C/c2cccnc2)ccc1O	MARV entry inh inconclusive, Lassa entry inh inconclusive, Cycloheximide cs 16.4
CN1C(=O)C(Cc2ccc(OCc3ccccc3)cc2)C(=O)N(C)C1=O	Shiga toxin inh 67, Cycloheximide cs 38 (no result: MARV entry inh, Lassa entry inh)
c1ccc2c(c1)nc1n2CCN1CCN1CCCC1	none
O=C1C2C3C=CC(C4CC34)C2C(=O)N1/N=C/c1ccc(-c2ccc(F)cc2[N+](=O)[O-])o1 (configuration not stated)	Cycloheximide cs 31
COc1ccc(-c2nn3ncccc3c2-c2ccnc(Nc3ccc4c(c3)OCCO4)n2)cc1	Lassa entry inh 15.8µM (no result: Shiga toxin inh, MARV entry inh, Cycloheximide cs)
CCN(Cc1cnn(C)c1)C(=O)c1cc(COc2ccc(F)cc2F)on1	Cycloheximide cs 15 (no result: MARV entry inh, Lassa entry inh)
C=CCN(CC=C)C(=S)NC(=O)c1ccc(C)c(Br)c1	MARV entry inh inconclusive, Lassa entry inh inconclusive
O=S(=O)(/C=C/c1ccccc1)N1CCN(c2nc(-c3cccnc3)nc3ccccc23)CC1	MARV entry inh 11.2µM, Lassa entry inh inconclusive
Cc1c(C(=O)N/N=C/c2ccoc2)cccc1[N+](=O)[O-]	none (no result: MARV entry inh, Lassa entry inh)
O=C(c1cccs1)n1nc(-c2ccco2)nc1SCc1ccccc1	Shiga toxin inh 41.0, Cycloheximide cs 25.8
C=CCn1c(Cc2cccs2)nnc1SCC(=O)c1ccc(F)cc1	Cycloheximide cs 15
CCCCn1c(O)c(C(C)=Nc2c(C)n(C)n(-c3ccccc3)c2=O)c(=O)[nH]c1=O	none
CC(=O)Nc1ccc(NC(=O)c2ccc(COc3ccccc3Br)o2)cc1	none (no result: MARV entry inh, Lassa entry inh)
Cc1cccc(NC(=O)c2sc(C)nc2C)c1	Shiga toxin inh 84, MARV entry inh inconclusive, Cycloheximide cs 50
COc1ccc(/C=N/NC(=O)c2ccc3c(c2)OCO3)cc1	Shiga toxin inh 102, Cycloheximide cs 27 (no result: MARV entry inh, Lassa entry inh)
